For ten molecules, outcome and AC50 results are on record in PubChem BioAssay (EPA / NIEHS).

Assay [1] can be described thus: ATG_TGFb_CIS: Attagene CIS-FACTORIAL HepG2 Assay for human Transforming Growth Factor (TGF) (AID 2282967; active means hit-call score of the fitted dose curve at least 0.9, where 1 is the maximum; inactive means score below 0.9). The conditions noted are these: HepG2 Attagene CIS TGFb reporter, mRNA transcription; actives raise or lower the signal. In short, it runs like this: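 Bidirectional fitting relative to DMSO gave the endpoint. Underlying data: reporter mRNA from HepG2 cells carrying transiently transfected cis-regulated reporter constructs, harvested 24 h after dosing and analyzed by RT-PCR and capillary electrophoresis.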

For assay [2], the target named is Nuclear receptor subfamily 1 group I member 3 (Homo sapiens) (UniProt Q14994). Nature of the assay: ATG_CAR_TRANS: Attagene TRANS-FACTORIAL HepG2 Assay for human Constitutive Androstane Receptor (CAR) (AID 2282969).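 Further: activators raise reporter mRNA above DMSO so AC50 marks induction.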 To be noted: HepG2 Attagene TRANS-FACTORIAL CAR reporter. In short, it runs like this:
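Transiently transfected HepG2, multiplex TRANS reporters (CAR-Gal4 chimera driving GAL4-UAS reporter). 24 h dosing. Readout: reporter transcript by RT-PCR + capillary electrophoresis, fluorescence intensity; positive direction vs DMSO.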

In assay [3] the target is Steroid hormone receptor ERR1 (Homo sapiens) (UniProt P11474). Nature of the assay: ATG_ERRa_TRANS: Attagene TRANS-FACTORIAL HepG2 Assay for human Estrogen-Related Receptor alpha (ERRa) (AID 2282971). The conditions noted are these: HepG2 Attagene TRANS reporter, ERRa transactivation. The method in brief: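 HepG2 cells transiently transfected with GAL4-UAS reporter units and chimeric NR-Gal4 constructs; after 24 hour compound incubation, reporter mRNA quantified by RT-PCR, fluorescent labelling and capillary electrophoresis, gain of signal versus DMSO.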
Sequence of Steroid hormone receptor ERR1 (Homo sapiens) (P11474 whole entry, looked up, the tested form may be a part): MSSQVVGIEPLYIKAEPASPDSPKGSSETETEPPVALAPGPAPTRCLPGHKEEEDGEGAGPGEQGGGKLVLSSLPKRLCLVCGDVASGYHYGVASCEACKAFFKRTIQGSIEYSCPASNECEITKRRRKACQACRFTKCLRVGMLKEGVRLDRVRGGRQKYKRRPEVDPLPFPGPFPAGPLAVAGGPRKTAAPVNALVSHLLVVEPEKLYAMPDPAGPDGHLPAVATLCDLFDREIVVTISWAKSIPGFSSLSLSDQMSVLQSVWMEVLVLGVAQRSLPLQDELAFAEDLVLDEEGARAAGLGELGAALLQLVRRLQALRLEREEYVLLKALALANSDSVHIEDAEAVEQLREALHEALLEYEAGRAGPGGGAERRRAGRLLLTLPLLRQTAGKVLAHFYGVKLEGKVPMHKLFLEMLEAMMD

Assay [4] has as its target X-box-binding protein 1 (Homo sapiens) (UniProt P17861). Nature of the assay: ATG_Xbp1_CIS: Attagene CIS-FACTORIAL HepG2 Assay for human X-box Binding Protein 1 (XBP1) (AID 2282972; active means hit-call score of the fitted dose curve at least 0.9, where 1 is the maximum; inactive means score below 0.9). To be noted: HepG2 XBP1 cis-element reporter, Attagene multiplex; actives raise or lower the signal. In short, it runs like this: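 Reporter transcripts were quantified by RT-PCR with fluorescent primer extension and capillary electrophoresis after 24 h chemical exposure. Cells: transiently transfected HepG2 carrying cis-regulated reporter constructs; data fitted bidirectionally relative to DMSO.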

Assay [5] can be described thus: ATG_GAL4_TRANS: Attagene TRANS-FACTORIAL HepG2 Assay for GAL4 (Internal Marker) (AID 2282976). To be noted: HepG2 Attagene TRANS GAL4 internal marker reporter. In short, it runs like this:
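Background-control readout: GAL4-UAS reporter transcript in transiently transfected HepG2 cells after 24 h compound exposure. Measured by RT-PCR, 6-FAM primer extension, HpaI digest and capillary electrophoresis; gain-of-signal fit versus DMSO.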

The target in assay [6] is Bile acid receptor (Homo sapiens) (UniProt Q96RI1). The assay can be described thus: ATG_FXR_TRANS: Attagene TRANS-FACTORIAL HepG2 Assay for Farnesoid X Receptor (FXR) (AID 2282979).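 Further: hits raise reporter mRNA above DMSO so AC50 marks FXR activation.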 To be noted: HepG2 Attagene TRANS FXR-GAL4 reporter transcription. In short, it runs like this:
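HepG2 cells were transiently transfected with GAL4-UAS reporters driven by chimeric NR-Gal4 proteins and dosed for 24 h. Reporter mRNA was quantified by RT-PCR, fluorescent labelling, HpaI digestion and capillary electrophoresis, with gain of signal scored versus DMSO.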

Assay [7] in a line: ATG_M_06_TRANS: Attagene TRANS-FACTORIAL HepG2 Assay for M06 Transcription Factor (Internal Marker) (AID 2282983). To be noted: HepG2 Attagene TRANS M06 internal marker reporter. The method in brief:
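mRNA levels of a reporter transcript, quantified as FAM fluorescence on capillary electrophoresis, served as readout. HepG2 cells expressing exogenous GAL4-chimera reporter constructs were exposed for 24 h. Gain of signal over DMSO was evaluated.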

Assay [8] in a line: ATG_M_32_TRANS: Attagene TRANS-FACTORIAL HepG2 Assay for M32 Transcription Factor (Internal Marker) (AID 2282984). To be noted: HepG2 Attagene TRANS M32 internal marker reporter. The method in brief:
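Internal-marker readout from a multiplexed transcription reporter panel. HepG2 cells were transfected with GAL4-UAS reporter units, treated 24 hours, and reporter transcript levels determined by fluorescence after RT-PCR and capillary separation.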

Assay [9] concerns the target Nuclear receptor subfamily 4 group A member 2 (Homo sapiens) (UniProt P43354). Nature of the assay: ATG_NURR1_TRANS: Attagene TRANS-FACTORIAL HepG2 Assay for human Nuclear Receptor Related Protein 1 (NURR1) (AID 2282985). To be noted: HepG2 Attagene TRANS reporter, mRNA readout. In short, it runs like this: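 Endpoint: reporter mRNA increase relative to DMSO. HepG2 cells transfected with reporter units, treated 24 h; RNA processed by RT-PCR, labelling, HpaI digestion and capillary electrophoresis.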

Assay [10] deals with Transcriptional activator Myb (Homo sapiens) (UniProt P10242). The assay can be described thus: ATG_Myb_CIS: Attagene CIS-FACTORIAL HepG2 Assay for human Myeloblastosis (Myb) Proto-Oncogene Transcription Factor (AID 2282986; active means hit-call score of the fitted dose curve at least 0.9, where 1 is the maximum; inactive means score below 0.9). To be noted: HepG2 Attagene CIS-FACTORIAL Myb reporter transcription; actives raise or lower the signal. In short, it runs like this:
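Using HepG2 liver cells bearing transiently transfected cis-promoter reporter constructs, the assay measures induction or loss of reporter mRNA after 24 hours of dosing. Detection used fluorescently labeled RT-PCR products separated by capillary electrophoresis.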

For assay [11], the target named is Nuclear respiratory factor 1 (Homo sapiens) (UniProt Q16656). Nature of the assay: ATG_NRF1_CIS: Attagene CIS-FACTORIAL HepG2 Assay for human Nuclear Respiratory Factor 1 (NRF1) Orphan Gene (AID 2282987; active means hit-call score of the fitted dose curve at least 0.9, where 1 is the maximum; inactive means score below 0.9). The conditions noted are these: HepG2 NRF1 cis-element reporter, Attagene multiplex; actives raise or lower the signal. In short, it runs like this:
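Reporter mRNA induction or loss in HepG2 cells after 24 h dosing; cis-regulated reporter constructs report endogenous transcription-factor activity. Quantified by RT-PCR/capillary electrophoresis fluorescence, DMSO-referenced.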

The target of assay [12] is Estrogen receptor (Homo sapiens) (UniProt P03372). Nature of the assay: ATG_ERa_TRANS: Attagene TRANS-FACTORIAL HepG2 Assay for human Estrogen Receptor alpha (ERa) (AID 2282970). To be noted: HepG2 Attagene TRANS ERa GAL4 reporter, mRNA. In short, it runs like this: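 Gal4-fusion ERa transactivation, measured as reporter transcript level in transiently transfected HepG2 cells. Exposure 24 h; RT-PCR plus capillary electrophoresis with fluorescence detection.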
Sequence of Estrogen receptor (Homo sapiens) (P03372 whole entry, looked up, the tested form may be a part): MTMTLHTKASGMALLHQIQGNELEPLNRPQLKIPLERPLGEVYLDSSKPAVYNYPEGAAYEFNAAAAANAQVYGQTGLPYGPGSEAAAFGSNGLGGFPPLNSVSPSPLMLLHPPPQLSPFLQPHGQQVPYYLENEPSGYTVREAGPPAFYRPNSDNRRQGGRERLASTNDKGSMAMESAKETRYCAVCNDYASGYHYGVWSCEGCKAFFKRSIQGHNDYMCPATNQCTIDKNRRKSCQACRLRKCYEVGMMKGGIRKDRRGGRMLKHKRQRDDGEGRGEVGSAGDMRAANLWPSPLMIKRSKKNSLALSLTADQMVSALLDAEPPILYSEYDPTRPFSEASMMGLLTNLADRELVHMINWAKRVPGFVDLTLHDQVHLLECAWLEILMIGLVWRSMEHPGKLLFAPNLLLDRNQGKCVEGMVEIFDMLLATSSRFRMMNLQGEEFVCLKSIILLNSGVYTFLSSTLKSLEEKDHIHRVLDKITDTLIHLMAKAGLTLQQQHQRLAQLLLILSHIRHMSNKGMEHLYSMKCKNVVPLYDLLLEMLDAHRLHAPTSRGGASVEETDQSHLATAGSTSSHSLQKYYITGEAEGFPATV

Assay [13] deals with Estrogen-related receptor gamma (Homo sapiens) (UniProt P62508). The assay can be described thus: ATG_ERRg_TRANS: Attagene TRANS-FACTORIAL HepG2 Assay for human Estrogen-Related Receptor gamma (ERRg) (AID 2282977).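 Further: hits increase reporter signal over DMSO so potencies reflect activators.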 The conditions noted are these: HepG2 Attagene TRANS reporter, ERRg transactivation. In short, it runs like this:
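Exogenous NR-Gal4 chimera activity measured as reporter transcript induction after 24 h in transiently transfected HepG2 cells. RNA reverse-transcribed, PCR-amplified, 6-FAM-labelled and resolved by capillary electrophoresis; increase over DMSO baseline.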

In assay [14] the target is Hepatocyte nuclear factor 4-alpha (Homo sapiens) (UniProt P41235). Nature of the assay: ATG_HNF4a_TRANS: Attagene TRANS-FACTORIAL HepG2 Assay for human Hepatocyte Nuclear Factor 4 alpha (HNF4a) (AID 2282982). The conditions noted are these: HepG2 HNF4a transactivation reporter, mRNA readout. The method in brief: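 Endpoint reflects transcriptional activation of a GAL4-UAS reporter by an HNF4a-GAL4 chimera in transfected HepG2 cells, 24 h post-dosing. Fluorescence from RT-PCR products separated by capillary electrophoresis; DMSO baseline.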
Sequence of Hepatocyte nuclear factor 4-alpha (Homo sapiens) (P41235 whole entry, looked up, the tested form may be a part): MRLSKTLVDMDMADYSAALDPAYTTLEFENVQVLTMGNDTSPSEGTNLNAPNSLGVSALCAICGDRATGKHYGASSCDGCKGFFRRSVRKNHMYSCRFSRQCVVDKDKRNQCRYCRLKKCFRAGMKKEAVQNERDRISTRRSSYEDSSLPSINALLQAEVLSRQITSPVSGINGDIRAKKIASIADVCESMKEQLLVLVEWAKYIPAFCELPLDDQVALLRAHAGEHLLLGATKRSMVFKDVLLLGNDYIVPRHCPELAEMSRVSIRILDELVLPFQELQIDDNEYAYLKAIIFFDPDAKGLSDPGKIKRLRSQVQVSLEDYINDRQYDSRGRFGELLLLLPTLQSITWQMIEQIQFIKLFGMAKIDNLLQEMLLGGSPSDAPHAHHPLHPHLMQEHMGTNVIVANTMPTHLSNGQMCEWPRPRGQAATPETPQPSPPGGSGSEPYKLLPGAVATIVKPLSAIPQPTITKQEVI

Assay [15] can be described thus: ATG_M_19_TRANS: Attagene TRANS-FACTORIAL HepG2 Assay for M19 Transcription Factor (Internal Marker) (AID 2282974). To be noted: HepG2 Attagene TRANS-FACTORIAL M19 internal marker reporter. In short, it runs like this:
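Multiplexed TRANS format: HepG2 liver cells bearing transient GAL4-UAS reporter units, chemical treatment 24 h, reporter transcripts quantified by RT-PCR plus capillary electrophoresis. DMSO defines baseline.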

Assay [16] deals with Glucocorticoid receptor (Homo sapiens) (UniProt P04150). Nature of the assay: ATG_GR_TRANS: Attagene TRANS-FACTORIAL HepG2 Assay for human Glucocorticoid Receptor (GR) (AID 2282978).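 Further: activators score as hits since higher reporter transcript over DMSO is fitted.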 To be noted: HepG2 Attagene TRANS GR reporter, mRNA transcription. The method in brief: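 Transiently transfected HepG2 cells express chimeric NR-GAL4 proteins acting on GAL4-UAS reporter units. Compounds are applied for 24 h. mRNA induction over DMSO is measured by capillary electrophoresis.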

The target of assay [17] is Androgen receptor (Homo sapiens) (UniProt P10275). The assay can be described thus: ATG_AR_TRANS: Attagene TRANS-FACTORIAL HepG2 Assay for human Androgen Receptor (AR) (AID 2282973). The conditions noted are these: HepG2 Attagene TRANS-FACTORIAL AR reporter transcription. In short, it runs like this: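 HepG2 cells transiently transfected with AR-Gal4 chimera and GAL4-UAS reporter units; chemical exposure 24 h. Reporter mRNA quantified by RT-PCR with fluorescent labelling and capillary electrophoresis; gain-of-signal fitted against DMSO.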

Records with an inconclusive call do not appear. Activity calls are given as the source filed them. How the source made its calls, unless noted: active means hit-call score of the fitted dose curve at least 0.9, where 1 is the maximum; inconclusive means response in the unintended direction; inactive means score below 0.9.

Sequence of Nuclear receptor subfamily 4 group A member 2 (Homo sapiens) (P43354 whole entry, looked up): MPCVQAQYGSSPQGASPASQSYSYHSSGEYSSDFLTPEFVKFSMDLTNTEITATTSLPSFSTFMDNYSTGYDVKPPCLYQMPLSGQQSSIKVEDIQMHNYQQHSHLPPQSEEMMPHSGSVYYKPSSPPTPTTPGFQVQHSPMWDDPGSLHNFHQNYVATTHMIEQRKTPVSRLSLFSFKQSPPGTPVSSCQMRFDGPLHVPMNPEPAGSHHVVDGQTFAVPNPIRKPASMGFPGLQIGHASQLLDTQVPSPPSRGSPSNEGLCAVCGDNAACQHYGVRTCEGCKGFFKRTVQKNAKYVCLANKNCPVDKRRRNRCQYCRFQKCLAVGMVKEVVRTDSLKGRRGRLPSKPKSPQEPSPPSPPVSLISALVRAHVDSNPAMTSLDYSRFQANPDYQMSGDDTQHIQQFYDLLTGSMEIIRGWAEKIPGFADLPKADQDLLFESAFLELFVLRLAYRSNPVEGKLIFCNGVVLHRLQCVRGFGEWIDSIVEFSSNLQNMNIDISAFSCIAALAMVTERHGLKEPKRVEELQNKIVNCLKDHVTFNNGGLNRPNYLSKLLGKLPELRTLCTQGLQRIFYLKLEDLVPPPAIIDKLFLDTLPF
Sequence of Nuclear respiratory factor 1 (Homo sapiens) (Q16656 whole entry, looked up): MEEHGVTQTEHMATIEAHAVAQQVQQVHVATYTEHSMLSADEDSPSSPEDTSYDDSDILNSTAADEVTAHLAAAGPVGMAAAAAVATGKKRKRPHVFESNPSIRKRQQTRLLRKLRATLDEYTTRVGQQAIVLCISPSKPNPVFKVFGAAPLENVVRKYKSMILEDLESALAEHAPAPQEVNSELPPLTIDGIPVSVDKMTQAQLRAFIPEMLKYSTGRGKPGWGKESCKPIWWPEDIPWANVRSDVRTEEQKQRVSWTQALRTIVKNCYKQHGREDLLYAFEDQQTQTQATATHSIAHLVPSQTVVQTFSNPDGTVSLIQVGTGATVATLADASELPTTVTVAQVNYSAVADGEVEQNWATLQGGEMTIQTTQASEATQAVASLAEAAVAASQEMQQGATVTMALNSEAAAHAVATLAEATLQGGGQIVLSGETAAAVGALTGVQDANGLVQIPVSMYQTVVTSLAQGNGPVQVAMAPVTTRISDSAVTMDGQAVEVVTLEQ
Sequence of Bile acid receptor (Homo sapiens) (Q96RI1 whole entry, looked up, the tested form may be a part): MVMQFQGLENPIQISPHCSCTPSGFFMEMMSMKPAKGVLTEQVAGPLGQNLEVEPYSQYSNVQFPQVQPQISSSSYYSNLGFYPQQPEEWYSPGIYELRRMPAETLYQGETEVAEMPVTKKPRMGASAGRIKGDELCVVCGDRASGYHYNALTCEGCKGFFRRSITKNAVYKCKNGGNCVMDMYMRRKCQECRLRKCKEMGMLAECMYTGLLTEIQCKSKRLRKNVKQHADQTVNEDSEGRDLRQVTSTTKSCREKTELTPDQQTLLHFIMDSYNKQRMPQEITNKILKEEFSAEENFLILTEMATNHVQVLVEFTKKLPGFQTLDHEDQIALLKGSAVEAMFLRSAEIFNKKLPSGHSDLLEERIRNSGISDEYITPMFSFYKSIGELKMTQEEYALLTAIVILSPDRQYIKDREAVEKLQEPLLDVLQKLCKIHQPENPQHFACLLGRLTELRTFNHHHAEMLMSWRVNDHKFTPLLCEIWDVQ
Sequence of Nuclear receptor subfamily 1 group I member 3 (Homo sapiens) (Q14994 whole entry, looked up, the tested form may be a part): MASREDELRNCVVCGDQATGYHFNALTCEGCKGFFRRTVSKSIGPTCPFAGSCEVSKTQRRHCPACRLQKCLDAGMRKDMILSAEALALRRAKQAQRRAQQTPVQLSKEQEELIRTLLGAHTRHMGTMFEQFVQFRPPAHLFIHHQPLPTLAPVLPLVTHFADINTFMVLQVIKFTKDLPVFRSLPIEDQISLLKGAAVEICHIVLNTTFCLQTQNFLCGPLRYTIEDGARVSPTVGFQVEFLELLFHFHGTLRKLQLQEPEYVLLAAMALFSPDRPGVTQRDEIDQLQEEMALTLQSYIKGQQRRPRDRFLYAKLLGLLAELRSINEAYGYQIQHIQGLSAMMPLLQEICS
Sequence of Transcriptional activator Myb (Homo sapiens) (P10242 whole entry, looked up): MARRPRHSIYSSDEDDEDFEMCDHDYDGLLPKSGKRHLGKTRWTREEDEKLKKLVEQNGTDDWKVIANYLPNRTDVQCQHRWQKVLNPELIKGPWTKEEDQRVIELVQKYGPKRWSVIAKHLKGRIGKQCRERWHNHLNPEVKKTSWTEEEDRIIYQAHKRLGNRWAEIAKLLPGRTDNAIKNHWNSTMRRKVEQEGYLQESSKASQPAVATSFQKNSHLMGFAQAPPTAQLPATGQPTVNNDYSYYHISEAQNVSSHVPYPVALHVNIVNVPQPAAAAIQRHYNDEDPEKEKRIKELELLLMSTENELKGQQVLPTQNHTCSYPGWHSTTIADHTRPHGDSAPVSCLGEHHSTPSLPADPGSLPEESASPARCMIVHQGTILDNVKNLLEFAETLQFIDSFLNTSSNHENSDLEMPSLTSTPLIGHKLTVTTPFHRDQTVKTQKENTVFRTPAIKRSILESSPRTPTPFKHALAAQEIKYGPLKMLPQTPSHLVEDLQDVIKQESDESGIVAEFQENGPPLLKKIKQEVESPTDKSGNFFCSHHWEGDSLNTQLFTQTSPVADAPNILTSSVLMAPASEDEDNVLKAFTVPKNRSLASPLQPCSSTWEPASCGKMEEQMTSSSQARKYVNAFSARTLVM
Sequence of X-box-binding protein 1 (Homo sapiens) (P17861 whole entry, looked up): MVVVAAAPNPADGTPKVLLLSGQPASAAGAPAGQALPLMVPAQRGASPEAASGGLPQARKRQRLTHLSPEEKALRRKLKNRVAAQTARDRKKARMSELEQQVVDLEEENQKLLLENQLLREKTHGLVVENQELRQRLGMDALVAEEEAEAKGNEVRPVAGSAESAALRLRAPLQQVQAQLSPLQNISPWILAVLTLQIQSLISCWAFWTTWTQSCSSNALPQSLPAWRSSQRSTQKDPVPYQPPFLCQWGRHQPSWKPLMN
Sequence of Estrogen-related receptor gamma (Homo sapiens) (P62508 whole entry, looked up, the tested form may be a part): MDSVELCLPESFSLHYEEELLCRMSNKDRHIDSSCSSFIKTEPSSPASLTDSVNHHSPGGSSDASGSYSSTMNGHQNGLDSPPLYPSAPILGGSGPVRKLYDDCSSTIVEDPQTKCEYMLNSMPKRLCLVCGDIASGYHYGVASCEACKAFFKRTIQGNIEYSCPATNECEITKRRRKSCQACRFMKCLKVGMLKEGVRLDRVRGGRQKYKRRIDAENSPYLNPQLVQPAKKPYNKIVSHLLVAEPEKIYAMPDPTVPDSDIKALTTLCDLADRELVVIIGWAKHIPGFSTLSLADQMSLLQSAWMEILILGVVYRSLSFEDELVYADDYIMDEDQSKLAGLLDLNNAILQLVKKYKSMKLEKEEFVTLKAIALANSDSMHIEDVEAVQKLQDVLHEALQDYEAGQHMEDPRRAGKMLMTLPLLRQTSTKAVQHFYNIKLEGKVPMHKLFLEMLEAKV

Take `O=C(O)C1(c2ccc3c(c2)OC[C@H](Cc2ccc(-c4ccccc4)cc2)[C@H]3O)CCCC1`: the result in assay [1], in [2], in assay [3], in assay [4], in [5] and in assay [6] was inactive. Moreover, the result in [7], in [8], in [9], in [10] and in assay [11] was inactive.

In the case of `CCCCC(CC)COC(=O)Cl` (stereo unspecified), the molecule was classed as inactive in assay [1], in assay [2], in assay [12], in assay [4], in assay [5] and in assay [13]. Moreover, the molecule was called inactive in [7], in assay [8], in assay [9], in assay [10] and in [11].

With `Nc1cccnc1`, the molecule was called inactive in [1], in assay [2], in assay [4], in assay [14], in [7] and in assay [8]. In addition, the call in [10] and in assay [11] was inactive.

Consider `CC(C)(C)c1ccc(CCOc2ncnc3ccccc23)cc1`, for which the molecule was called inactive in assay [1], in assay [2], in assay [12], in [4], in assay [15] and in [6]. For the same molecule, the result in assay [8], in assay [10] and in [11] was inactive.

For `CCCCCCCCCCCCc1cccc(S(=O)(=O)O)c1`, the call in assay [1], in assay [2], in assay [4], in assay [7], in [9] and in assay [10] was inactive. Further, in [11], the outcome was inactive.

With `CC(=O)CN(CC(C)=O)N=O`, the call in assay [1], in assay [12], in assay [3], in [4], in assay [5] and in [16] was inactive. Besides, the outcome in [14], in assay [7], in assay [8], in [10] and in assay [11] was inactive.

Turning to `CN(CCCC(O)c1cccnc1)N=O` (stereo unspecified), the molecule was classed as inactive in assay [1], in [12], in [4], in assay [17], in [15] and in [6]. The molecule was called inactive in assay [8], in assay [10] and in assay [11].

As to `NC(=O)c1ccc(N)nc1`, the molecule was called inactive in assay [1], in assay [2], in assay [4], in [17], in assay [15] and in [16]. Besides, the result in [6], in assay [14], in assay [10] and in [11] was inactive.

For the molecule `CCCSP(=S)(OCC)Oc1ccc(SC)cc1` (stereo unspecified), the AC50 (as a rule, the midpoint of the concentration-response curve, whichever way the signal moves) in assay [1] is 100 µM (active); in assay [12] it was 4.92 µM (active). For the same molecule, the call in [2], in assay [4], in [15], in assay [13], in assay [6] and in assay [10] was inactive. Also, in [11], the result was inactive.

In the case of `Nc1ncn[nH]1`, the outcome in assay [1], in assay [2], in [4], in assay [7], in assay [10] and in assay [11] was inactive.
